Test results from PubChem BioAssay AID1984 (Sanford-Burnham Center for Chemical Genomics, 2009).
Out of some 290,000 compounds screened, about 35 (0.01%) were called active.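 How the source made its calls: active means EGFP signal decrease of at least 30% at 10 µM or well 3 SD below plate mean, unless failing retest; inactive means the rest, including hits failing retest or dose response.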 The full list was thinned out, with actives kept by preference.

What follows are molecules tested against p/CIP-EGFP fusion (nuclear receptor coactivator 3, mouse) (UniProt Q05BA5) (assay: compounds lowering mouse p/CIP (NCOA3) protein levels – fluorescence, F442A cells, EGFP fusion, primary screen (AID 1984)). Settings: 16 h, at 10 µM, stronger effect = higher value.
Chain of p/CIP-EGFP fusion (nuclear receptor coactivator 3, mouse) (Q05BA5 1-1403): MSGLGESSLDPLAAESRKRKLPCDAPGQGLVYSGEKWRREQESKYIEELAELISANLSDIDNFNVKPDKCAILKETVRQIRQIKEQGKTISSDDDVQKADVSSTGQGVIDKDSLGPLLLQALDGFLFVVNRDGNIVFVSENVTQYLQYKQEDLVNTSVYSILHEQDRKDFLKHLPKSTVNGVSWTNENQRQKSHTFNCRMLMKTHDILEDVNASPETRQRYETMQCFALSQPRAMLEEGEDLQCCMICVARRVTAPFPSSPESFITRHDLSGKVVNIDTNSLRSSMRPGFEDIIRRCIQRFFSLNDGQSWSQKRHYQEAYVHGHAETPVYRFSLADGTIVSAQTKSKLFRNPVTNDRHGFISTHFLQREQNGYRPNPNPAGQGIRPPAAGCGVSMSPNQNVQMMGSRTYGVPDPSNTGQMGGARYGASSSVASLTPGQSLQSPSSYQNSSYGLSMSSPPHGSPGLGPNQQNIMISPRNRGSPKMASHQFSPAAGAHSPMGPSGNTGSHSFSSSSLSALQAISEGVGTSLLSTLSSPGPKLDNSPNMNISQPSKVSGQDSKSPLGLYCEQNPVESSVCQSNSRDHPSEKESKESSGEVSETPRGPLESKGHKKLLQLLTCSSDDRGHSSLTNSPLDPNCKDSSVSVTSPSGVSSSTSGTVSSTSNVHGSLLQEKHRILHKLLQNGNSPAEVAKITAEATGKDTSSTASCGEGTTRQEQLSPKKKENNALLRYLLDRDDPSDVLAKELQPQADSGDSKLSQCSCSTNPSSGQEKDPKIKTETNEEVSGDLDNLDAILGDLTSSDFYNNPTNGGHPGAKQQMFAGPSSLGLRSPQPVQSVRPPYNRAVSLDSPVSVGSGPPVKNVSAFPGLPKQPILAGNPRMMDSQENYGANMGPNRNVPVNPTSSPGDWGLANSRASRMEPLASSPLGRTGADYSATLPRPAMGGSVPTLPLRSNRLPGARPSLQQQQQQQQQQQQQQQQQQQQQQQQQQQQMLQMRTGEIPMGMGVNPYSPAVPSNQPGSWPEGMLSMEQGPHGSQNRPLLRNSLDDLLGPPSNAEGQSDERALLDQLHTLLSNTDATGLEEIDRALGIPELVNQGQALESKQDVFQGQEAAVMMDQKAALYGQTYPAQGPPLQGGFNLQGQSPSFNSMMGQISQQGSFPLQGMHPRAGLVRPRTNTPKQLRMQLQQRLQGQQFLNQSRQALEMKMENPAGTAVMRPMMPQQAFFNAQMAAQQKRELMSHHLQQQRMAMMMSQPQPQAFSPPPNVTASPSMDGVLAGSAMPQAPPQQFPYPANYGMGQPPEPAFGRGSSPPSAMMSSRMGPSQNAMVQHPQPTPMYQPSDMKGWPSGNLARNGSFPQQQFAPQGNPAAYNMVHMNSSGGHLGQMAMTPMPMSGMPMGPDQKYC

SMILES	decrease of EGFP signal
Cc1ccc(-c2nc(CSCC(=O)NC3CCN(Cc4ccccc4)CC3)c(C)o2)cc1	-10% (inactive)
CCOc1ccc(CN(C)C(=O)c2ccc(=O)[nH]c2)cc1	5.1% (inactive)
CNc1[nH]ncc1[N+](=O)[O-]	11.8% (inactive)
COc1ccc(OC)c(C(=O)NC(CC(N)=O)c2ccc(N3CCC(N4CCCCC4)CC3)c([N+](=O)[O-])c2)c1 (stereo unspecified)	-7.7% (inactive)
COc1cccc(NC(=O)N2CCCC2C(=O)NC2CCCCC2)c1 (stereo unspecified)	-18.1% (inactive)
COc1cc2ccccc2cc1C(=O)Nc1ccccc1C	-1.6% (inactive)
COc1cccc(OCC(O)CNC(=O)c2oc3c(C)c(C)ccc3c2C)c1 (stereo unspecified)	-15.6% (inactive)
O=C(c1ccc(Cl)cc1)N1N=C(c2ccccn2)CC1(O)C(F)(F)F (stereo unspecified)	1.2% (inactive)
COc1ccc(N2CCN(C(=O)c3cccs3)CC2)cc1	-8% (inactive)
CCc1ccc(Oc2coc3cc(O)ccc3c2=O)cc1	-7.6% (inactive)
C=CCNC(=S)NNC(=O)COc1c(Cl)cc(Cl)cc1Cl	-6.1% (inactive)
COc1cc(NC(=O)c2ccc(-c3csc(C)n3)cc2)c(OC)cc1Cl	-15.5% (inactive)
COc1cccc(NC(=O)NCCN2CCCCC2)c1	-6.2% (inactive)
N#CC(C#N)=CN=c1ccn(Cc2ccc(Cl)cc2Cl)cc1	-1.4% (inactive)
C/C(=N\NC(=O)c1ccc2ccccc2c1)c1cccnc1	-18.3% (inactive)
CC1C(=O)N(Cc2ccccc2)c2ccccc2N1C(=O)c1ccccc1 (stereo unspecified)	-15.4% (inactive)
Cc1nc(-c2ccc(F)cc2)c(CC(=O)N2CCN(S(=O)(=O)c3ccc(F)cc3)CC2)s1	5.1% (inactive)
CC(C)NC(=O)N1CCN(c2ccncc2S(=O)(=O)N2CCCCC2)CC1	5.9% (inactive)
COc1cc(CCC(=O)Nc2ccncc2Cl)cc(OC)c1OC	-2.4% (inactive)
CS(=O)(=O)N1CCN=C1SCc1ccc(F)cc1	10.9% (inactive)
COc1ccccc1NC(=O)CSc1nnc(CNC(=O)c2ccccc2F)o1	-0.3% (inactive)
Nc1nnc2c(C(F)(F)F)nc3ccccc3n12	-5.5% (inactive)
CC1CN(S(=O)(=O)c2cccc(C(F)(F)F)c2)CN1C(=O)N1CCOCC1 (stereo unspecified)	-19% (inactive)

SMILES	decrease of EGFP signal
CNC(=O)c1sc(NCc2ccccc2OC)nc1C	-5% (inactive)
Cc1ccc(NC(=O)CSc2nnc(CNC(=O)c3ccccc3F)o2)cc1Cl	-13% (inactive)
COc1ccc(-c2n[nH]c3c2CN(C(=O)c2ccc(F)cc2)CC3)cc1	-14.3% (inactive)
CCc1ccc(C(=O)NN=C2CCCCCC2)s1	-8.5% (inactive)
COCCCN1C(=O)c2ccc(C(=O)OCC(=O)NCc3ccccc3OC)cc2C1=O	-12.5% (inactive)
C=CCn1c(C23CC4CC(CC(C4)C2)C3)n[nH]c1=S	-8.9% (inactive)
CCCN(CCC)S(=O)(=O)c1ccc(C(=O)N2CC3CCC(CC3)C2)cc1	-5.7% (inactive)
Cc1cc(S(=O)(=O)NC2CCCC2)ccc1-n1cnnn1	-8.5% (inactive)
CCCn1c(NC(=O)C23CC4CC(CC(O)(C4)C2)C3)nc2ccccc21	0.5% (inactive)
Cc1ccc(NC(=S)Nc2ncccc2C)c(C)c1	-3.8% (inactive)
O=C(O)CCCCCCCCc1cn(CN2C(=O)c3ccccc3C2=O)nn1	-13.1% (inactive)
Cc1cc(-c2nnc(SCC(=O)Nc3ccc(S(N)(=O)=O)cc3)n2N)n[nH]1	-53.2% (inactive)
CC(C)(C)OC(=O)NC(Cc1ccccc1)C(=O)NC(CSC1CCCCO1)C(=O)NN (stereo unspecified)	1% (inactive)
CC(C(=O)c1ccc(-c2ccccc2)cc1)[n+]1cccc(Br)c1 (stereo unspecified)	-9.6% (inactive)
Cc1c(S(=O)(=O)N2CC(C)CC(C)C2)c(=O)n(C)c(=O)n1C (stereo unspecified)	4.7% (inactive)
O=C(O)c1ccccc1C(=O)NC1=NN(c2ccccc2)CC1	13.1% (inactive)
CC1(C)C=C2[C@H]3CC[C@@H]4[C@@]5(C)CCC(=O)C(C)(C)[C@@H]5CC[C@@]4(C)[C@]3(C)CC[C@@]2(C(=O)O)CC1	-6.3% (inactive)
COc1ccccc1N(CC(=O)NC1CCCC1)C(=O)C1(C)CC(=O)N=C2C=CC(C)=CN21 (stereo unspecified)	-13.7% (inactive)
CS/C(=C\C(=O)c1ccco1)Nc1ccccc1Cl	-2.4% (inactive)
COC(c1ccccc1)(c1ccccc1)C(Oc1nc(C)cc(C)n1)C(=O)O (stereo unspecified)	0% (inactive)
Cn1c(SCc2ccc(F)cc2)nnc1-c1ccncc1	-10.6% (inactive)
COC(=O)Cn1cnc2scc(-c3ccc(C)c(C)c3)c2c1=O	4.1% (inactive)
CCOc1ccccc1N1CCN(C(=O)c2ccc3[nH]c(C)c(C)c3c2)CC1	6.3% (inactive)

SMILES	decrease of EGFP signal
O=C(O)CCCCCNc1ncnc2ccc(Br)cc12	-16.6% (inactive)
COc1ccc(CCNC(=O)CCc2cn(C)c3ccccc23)c(OC)c1	-1.8% (inactive)
CCc1cccc(NC(=O)CCCN2C(=O)C(c3ccccc3)Oc3cccnc32)c1 (stereo unspecified)	4.5% (inactive)
NC(=O)c1cc(S(=O)(=O)N2CCCC2)ccc1OCc1ccc(F)cc1	-4.5% (inactive)
C=CCNC(=O)COC(=O)CNC(=O)c1cc(Cl)cc([N+](=O)[O-])c1	32% (active)
Cc1ccc(C(CNC(=O)Nc2cccc(C)c2)N2CCN(C)CC2)cc1 (stereo unspecified)	-22.3% (inactive)
CSCC[C@H](NC(=O)N1CCn2c1nc1ccccc12)C(=O)NCc1ccc2c(c1)OCO2	-3.3% (inactive)
Cn1nccc1C(=O)NC1CCCc2c1cnn2-c1ccc(F)cc1F (stereo unspecified)	-26.2% (inactive)
CCOc1ccc(S(=O)(=O)N2CCC(c3ccccc3)CC2)cc1C(=O)O	2.8% (inactive)
Cc1ccc(C(=O)N/C(=C\c2cn(C)c3ccccc23)C(=O)N2CCN(C)CC2)cc1	3.7% (inactive)
CN(C)CCN(C(=O)C1CCCCC1)c1nc2cc3c(cc2s1)OCO3	-21.2% (inactive)
O=[N+]([O-])c1ccc2oc(-c3cccc(O)c3)nc2c1	7.6% (inactive)
CC(C)(C)c1ccc(C(=O)N2CCN(CCNC(=O)C(=O)Nc3ccc(F)cc3)CC2)cc1	-21.5% (inactive)
CC(=O)[C@@]12O[C@@H]1C[C@H]1[C@@H]3CC[C@H]4C[C@@H](O)CC[C@]4(C)[C@H]3CC[C@@]12C	-26.4% (inactive)
O=C1NC(=O)C(c2ccc(Cl)cc2)N1 (stereo unspecified)	-72.8% (inactive)
c1ccc(-n2cccc2)c(N2CCCCC2)c1	-13.4% (inactive)
CCCCn1c(N)c(N(CCOC)C(=O)c2oc3ccc(OC)cc3c2C)c(=O)[nH]c1=O	9.8% (inactive)
CC(C)(C)C1CCc2c(sc3nc(SCC(N)=O)nc(N)c23)C1 (stereo unspecified)	-4.6% (inactive)
COc1ccc(C(=O)C2CCCN(S(=O)(=O)c3cccc(C)c3)C2)c(C)c1 (stereo unspecified)	-15.7% (inactive)
CCCCC(=O)Nc1c2c(nn1-c1ccc([N+](=O)[O-])cc1)CS(=O)(=O)C2	-0.5% (inactive)
NC(=O)CC(NC(=O)Cc1ccc(Br)cc1)c1ccc(NC2CC3CCC2C3)c([N+](=O)[O-])c1 (stereo unspecified)	3.9% (inactive)
CC(=O)N1CCOc2ccc(S(=O)(=O)N3CCC(C(=O)Nc4ccccc4F)CC3)cc21	11.8% (inactive)
CC(C)CCOc1ccc(C(=O)C[N+]2(C)CCOCC2)cc1	-10% (inactive)

SMILES	decrease of EGFP signal
COc1ccc(C)cc1Nc1n[n+](-c2ccccc2)c(-c2cccc(Cl)c2Cl)s1	6.4% (inactive)
COc1ccc(C(=O)NC(=S)NC2CCCCC2)cc1	-9.4% (inactive)
CCOc1cc(CN2CCCC(CO)(Cc3ccc(F)cc3F)C2)ccc1OC (stereo unspecified)	-5.3% (inactive)
O=C(CN1CCN(S(=O)(=O)c2ccc(Br)cc2)CC1)Nc1ccccc1C(=O)c1ccccc1	-4.8% (inactive)
Cc1cccc(N2Cc3ccccc3C2=NC(=O)c2ccc(Cl)nc2)c1	-1.5% (inactive)
Cc1ccc(N(Cc2cc(=O)[nH]c3ccccc23)C(=O)CCl)cc1	-8.8% (inactive)
COc1ccccc1CN1CCN(Cc2cc(OC)c(OC)cc2OC)CC1	-13.1% (inactive)
COc1ccc(OC)c(CCNC(=O)CCn2ccc3cc(S(=O)(=O)N4CCCC4)ccc32)c1	1% (inactive)
CC(C)c1ccc(S(=O)(=O)N2CCC3(CC2)OCCO3)cc1	0.3% (inactive)
COc1ccc(C2Nc3ccccc3C(=O)N2c2ccc(Cl)cc2)cc1Cn1cc([N+](=O)[O-])cn1 (stereo unspecified)	-4.3% (inactive)
O=C(NCCC1=CCCCC1)c1ccc(Cl)c([N+](=O)[O-])c1	-6.4% (inactive)
N#Cc1ccc(C2N=C(c3ccccc3)NO2)cc1 (stereo unspecified)	-11.6% (inactive)
O=C(NCCc1ccccc1)c1ccc2c(c1)N(Cc1ccccc1)CCS2	5.5% (inactive)
O=C(NCCCn1ccnc1)/C(=C\c1ccccc1F)NC(=O)c1ccccc1	-21.2% (inactive)
Nc1c(N(CCO)C(=O)C2CCCCC2)c(=O)[nH]c(=O)n1Cc1ccccc1	-13.9% (inactive)
O=C(CNC(=O)c1ccccc1)Oc1ccc([N+](=O)[O-])cc1	-14% (inactive)
CCc1ccc(OCC(=O)N(Cc2ccccc2)C2CCS(=O)(=O)C2)cc1 (stereo unspecified)	-11.2% (inactive)
O=C(CCc1nnc(Cc2ccc3c(c2)OCO3)o1)NCCc1ccccc1Cl	-7.8% (inactive)
Cc1ccc(OCC(=O)Nc2ccccc2C(=O)NC2CC2)cc1C	1.1% (inactive)
O=Cc1c(NCCCN2CCCC2=O)c2ccccc2[nH]c1=O	-1.8% (inactive)
Cc1ccc(CNC(=O)CSc2nnc3c(n2)[nH]c2ccc(F)cc23)cc1	-14.9% (inactive)
O=C(COc1cccc(Cl)c1)NCc1ccccc1	-3.1% (inactive)
